Compound activity deposited in PubChem BioAssay by National Center for Advancing Translational Sciences (NCATS).
HCV inh: blocks hepatitis C virus; Huh7.5.1 HCVcc-Cre infection, luciferase reporter, 44 h; Potency, µM (highest dose often 41.8 µM), for inactives: top-dose activity change, negative = inhibition, most hits filed as inhibitors; hit rate 3.4% among 340,000; AID 651820; active = well fitted inhibition curve with a large enough effect; inconclusive = small, poorly fitted or top-dose-only effect, or another doubt; inactive = no such curve, though single readings can be large or run the other way; note: potency is the fitted concentration of half-maximal effect; % is set by controls: 0 for no effect and ±100 for the full control effect
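Reporter virus HCVcc-Cre (~0.5 moi) infects cells exposed to compound; seeding density 1,000 cells/well with 4 h settling beforehand. Luminescence, 15 sec read, taken 44 h post-infection following a 15 min RT substrate incubation.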
Cycloheximide cs: affects cycloheximide protein synthesis inhibition readout, counter-screen | cell reporter, cycloheximide protein synthesis inhibition counterscreen | max response, % | hit rate 12% among 300,000 | AID 2314; in the data active = max response mostly above about 13%, no sharp cut-off; inactive = mostly below about 14%; note: read at 38.3 µM for the half of the compounds with a filed dose; 0% is about no effect
Marburg entry inh: Marburg virus entry inhibition; Marburg virus pseudotyped entry inhibition, cell reporter; Potency, µM (series often up to 37.8 µM), for inactives: top-dose activity change, negative = inhibition, usual class: inhibitors; hit rate 1.8% among 300,000; calls by dose curve; tested in HEK293 cells; note: potency is the fitted concentration of half-maximal effect; % is set by controls: 0 for no effect and ±100 for the full control effect
Shiga toxin inh: inhibitors of Shiga toxin in Vero cells | Vero cells, Shiga toxin protein synthesis inhibition reporter | inhibition, % at 38.7 µM | hit rate 9.2% among 290,000 | AID 2315; in the data active = inhibition mostly above about 28%, no sharp cut-off; inactive = mostly below about 43%; note: 0% is about no effect
FMDV inh: antivirals against foot and mouth disease virus; FMDV antiviral cell-based qHTS; Potency, µM (highest dose often 57.9 µM), for inactives: at the highest dose activity change, negative = inhibition, actives largely listed as inhibitors; hit rate 1.2% among 410,000; AID 1159524; calls by dose curve; tested in HEK293T cells; note: read-out not given here; potency is the fitted concentration of half-maximal effect; % is set by controls: 0 for no effect and ±100 for the full control effect; nearly all actives have a fitted effect of over 45% in size
Lassa entry inh: Lassa virus entry inhibition. hit rate 1.2% among 300,000. Potency, µM (series often up to 37.9 µM), inactives show at the top dose activity change, negative = inhibition, actives largely listed as inhibitors. Lassa virus pseudotype entry inhibition, cell reporter; calls by dose curve; tested in HEK293 cells; note: potency is the fitted concentration of half-maximal effect; % is set by controls: 0 for no effect and ±100 for the full control effect; nearly all actives have a fitted effect of over 50% in size
* hit, by the source's call; ? = inconclusive; . = no result shown; + = active, no number; [ ] = dose if it differs, or a comment. Only some compounds are listed: those with a hit (about 13% of all), similar ones and a draw of the others.

SMILES	HCV inh	Cycloheximide cs	Marburg entry inh	Shiga toxin inh	FMDV inh	Lassa entry inh
Cc1ccc(NC(=O)C2COc3ccccc3O2)cc1S(=O)(=O)N1CCCCC1 (configuration not stated)	11µM*	.	.	.	?	.
Cc1ccc(S(=O)(=O)NN2C(=O)/C(=C/c3cccn3C)SC2=S)cc1	17%	-2	3%	-15	.	0%
CCN(C(=O)c1sc2nc3n(c(=O)c2c1C)CCCCC3)c1ccccc1F	.	.	.	.	-15%	?
c1ccc(-c2ccccc2-c2nc(-c3cccnc3)no2)cc1	11µM*	-1	?	-6	-7%	0%
CCOC(=O)C1=C(c2ccccc2)O/C(=C(\C(=O)OC)C(F)(F)F)S1	-17%	0	-18%	-4	-19%	-13%
CCCN1CCC(=O)N(C(CSc2ccc(OC)cc2)CC(C)C)CC1 (configuration not stated)	.	43*	.	53*	.	.
COc1ccc(N=CC2=C(O)CC(C)(C)CC2=O)cc1	-3%	36*	-15%[46.1 µM]	65*	25%	16%
Cc1cccc(C(=O)O/N=C/c2c(Cl)n(C)c3ccccc23)c1	4%	1	-19%	17	-19%	2%
Cc1ccc(NS(=O)(=O)c2ccc(N3CCN(c4ccc(O)cc4)CC3)c([N+](=O)[O-])c2)c(C)c1	?	-2	2.8µM*	-2	28µM*	-63%
CC(=O)Nc1ccc(NC(=O)CNC(=O)c2sc3ccccc3c2Cl)cc1	13%	.	?	.	6%	-1%
Cc1c(NC(=O)c2ccc(Cl)c([N+](=O)[O-])c2)cccc1-n1cnnn1	11µM*	.	?	.	-27%	?
CCCCOc1ccc(NC(=O)CSc2cccc3cccnc23)cc1	6%	-3	-19%	-8	15%	3%
Cc1ccc2nc(-c3ccc(NC(=O)CN4CCN(c5ccccn5)CC4)cc3)sc2c1	-53%	29*	?	90*	15%	-19%
COc1cccc(CNC(=O)CSCC(=O)Nc2ccc(C)cc2)c1	-1%	.	-28%	.	-1%	0%
CCN(CC)c1ccc(C(=O)NNC(=O)C2CCN(c3ncnc4sc(C)c(C)c34)CC2)cc1	.	.	.	.	11µM*	.
CC(C)(C)OC(=O)n1cc(/C=N/NC(=O)c2ccco2)c2ccccc21	?	37*	-2%[46.1 µM]	68*	-6%	-19%[46.1 µM]
O=C(N/N=C/c1ccccc1)c1[nH]ncc1Br	12%	44*	?	110*	34%	-14%
CCOC1=C2[C@H](c3ccccc3)N(S(=O)(=O)c3ccccc3)C[C@H]2n2c(=O)n(-c3ccccc3)c(=O)n2C1	.	.	.	.	4%	.
Cn1cccc1CC(=O)N/N=C/C=C/c1ccccc1	-1%	25*	?	82*	49%	4%
CCOC(=O)C1CCCN(C(=O)c2cccc(OC(F)(F)F)c2)CC1 (configuration not stated)	.	.	.	.	-2%	.
CCOc1ccc(C(C(=O)NC2CCCCC2)N(CCOC)C(=O)c2snc(C(N)=O)c2N)cc1 (configuration not stated)	8%	-2	9%[46.1 µM]	5	9%	-22%[46.1 µM]
CC(=O)Oc1ccc2c(c1)C(=O)CCCCCC(=O)O2	.	.	.	.	14%	.
N#CC1=C2SCC(O)(c3ccccc3)N2C(=O)CC1c1ccccc1F (configuration not stated)	?	-3	?	-12	?	?
CCCCCN(C(=O)CCC(=O)OCC(=O)N(CC#N)c1ccccc1)c1c(N)n(CCCC)c(=O)[nH]c1=O	-6%	.	?	.	-7%	3%[46.1 µM]
COc1ccc2sc(C)cc(=O)c2c1	.	.	.	.	12%	.
SMILES	HCV inh	Cycloheximide cs	Marburg entry inh	Shiga toxin inh	FMDV inh	Lassa entry inh
COc1ccc(N2CCN(/C(=N\S(=O)(=O)c3ccccc3)Nc3nc(C)cc(C)n3)CC2)cc1	0%	-6	12%	-5	20%	?
CC(C(=O)O)c1ccc(C(=O)c2ccccc2)s1 (configuration not stated)	-22%	.	.	.	51%	.
COc1ccc(Nc2nc(N)nc(CSc3nccn3C)n2)cc1	0%	36*	.	73*	52%	.
Cc1cccc(C)c1NC(=O)N1C2CCC1CC(O)(c1cccnc1)C2 (configuration not stated)	-4%	0	3%	-14	-10%	4%
O=C(CCC1CCCN(C(=O)c2cc3ccccc3o2)C1)NCc1ccc(F)c(F)c1 (configuration not stated)	-28%	.	.	.	32%	.
CCCc1nc2c(C)cc(C)cc2c(N)c1CC	?	2	23µM*	-13	-24%	-1%
CC(=O)c1c(C)[nH]c(C(=O)OCCCCN2C(=O)c3ccccc3C2=O)c1C	10µM*	7	8.2µM*	-21	13µM*	?
CCCCOC(=O)c1ccc(NC(C)=O)cc1	10%	13	?	52*	23%	5%
